# Results: PubChem BioAssay
# Where “and” joins values, the source holds several entries; their conditions need not be identical. Identical values can stand only once. Inconclusive results are not listed. For some of these results: Potency and affinity values are given separately. Calls of active or inactive are those of the source. Unless noted, how the calls were made is not given here.
# How the values were obtained:
# [1] = differential killing of epithelial or mesenchymal cells, primary screen, imaging, PC-3E GFP, TEM4-18 mCherry, co-culture (AID 1345086;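 active means compounds killing one labelled cell type while sparing the other, by normalised counts and ratio limits, not self-fluorescent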;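 on all read-outs here: cells exposed to compound for 72 h before imaging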;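 on red/green cell ratio (normalised): normalised mesenchymal count divided by normalised epithelial count so high means epithelial killing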); details: imaging cell counts, at 1 µM; for red/green cell ratio (normalised): actives lie on both sides
# [2] = test system: Aerobactin synthetase IucA (Klebsiella pneumoniae hvKP1); assay: Biochemical IucA enzyme inhibition primary screen of the Spectrum library (AID 1346200); details: malachite green pyrophosphate, A620, at 8 µM, stronger effect = lower value;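 further: 100% = wells without compound and 0% = wells lacking enzyme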
# [3] = liver-stage malaria parasite growth inhibition, primary screen, cell-based, HepG2, luciferase luminescence, HepG2 viability (AID 624349; in the data active means parasite load remaining mostly below about 12%, no sharp cut-off; inactive means mostly above about 10%;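 further: 100% = mean of DMSO negative control wells on the same plate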); details: P. berghei liver stage in HepG2, luciferase luminescence, concentration not given here; parasite load remaining: stronger effect = lower value; viability: measured here: HepG2 viability without parasites
# [4] = sensitizers of A549 cells to miR-34 induction, primary screen, imaging, A549 dox-inducible miR-34, nuclei and caspase counts (AID 1347080;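 active means compounds whose cell count with miR-34 switched on is under 0.7 times the count with it off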); details: A549 miR-34 inducible, Hoechst nuclei count, 48 h
# [5] = polyglutamine-triggered caspase-3 activation inhibitors, cell-based (AID 1583); details: polyglutamine-induced caspase-3 activation, cell assay; stronger effect = higher value;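 tested at 10 µM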
# [6] = suppressors of polyQ aggregation in yeast, 75Q-TubU reporter (AID 1593); details: Yeast 75Q polyglutamine aggregation reporter
# [7] = rescue of polyQ-huntingtin neuronal dysfunction in worms, whole organism, C. elegans mechanosensory neurons, N-terminal huntingtin (AID 1599); details: touch response, stronger effect = higher value
# [8] = inhibitors of mitochondrial cytochrome c release, biochemical, purified mitochondria (AID 1603); details: stronger effect = lower value;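 further: mouse liver mitochondria challenged with calcium chloride; signal normalized to the plate average as 100%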
# [9] = inhibitors of polyQ protein aggregation (AID 1604); details: polyglutamine-induced protein aggregation inhibition assay; stronger effect = higher value; tested at 2.5 µM
# [10] = protection against mutant huntingtin cytotoxicity, PC12 cells, LDH release (AID 1610); details: PC12 mutant huntingtin toxicity, final LDH at 4 uM, stronger effect = lower value
# [11] = enhancers of glutamate uptake in motor neurons, MN-1 cell line (AID 1612); details: MN-1 motor neuron cells, stronger effect = higher value;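 further: tested at 1 µM final; 0% = mean of DMSO vehicle wells on each plate; positive means more glutamate uptake than control and negative means less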
# [12] = reducers of polyQ inclusions in PC12 cells, cell-based, NGF-treated PC12, GFPQ80 (AID 1614); details: PC12 NGF-treated GFP-polyQ80 inclusion reduction;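 further: lower means fewer inclusions and 0 means no inclusions at all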
# [13] = suppressors of polyglutamine aggregation in yeast, 75Q-TubH (AID 1616); details: S. cerevisiae 75Q-TubH polyglutamine aggregation suppression; stronger effect = higher value
# [14] = biological target: Mitogen-activated protein kinase 7 (Homo sapiens) (UniProt Q13164); assay: ERK5 transactivation activators in reporter cells, primary screen, cell-based, HTS (AID 1508626;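 active means luciferase signal above three times the same-plate solvent-only control wells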;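 further: luciferase driven by Gal4-ERK5 fusion binding five Gal4 sites before minimal TATA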); details: HeLa Gal4-ERK5 transactivation, 18 h, at 5 µM, stronger effect = higher value
# Chain of Mitogen-activated protein kinase 7 (Homo sapiens) (Q13164 whole entry, looked up, the tested form may be a part): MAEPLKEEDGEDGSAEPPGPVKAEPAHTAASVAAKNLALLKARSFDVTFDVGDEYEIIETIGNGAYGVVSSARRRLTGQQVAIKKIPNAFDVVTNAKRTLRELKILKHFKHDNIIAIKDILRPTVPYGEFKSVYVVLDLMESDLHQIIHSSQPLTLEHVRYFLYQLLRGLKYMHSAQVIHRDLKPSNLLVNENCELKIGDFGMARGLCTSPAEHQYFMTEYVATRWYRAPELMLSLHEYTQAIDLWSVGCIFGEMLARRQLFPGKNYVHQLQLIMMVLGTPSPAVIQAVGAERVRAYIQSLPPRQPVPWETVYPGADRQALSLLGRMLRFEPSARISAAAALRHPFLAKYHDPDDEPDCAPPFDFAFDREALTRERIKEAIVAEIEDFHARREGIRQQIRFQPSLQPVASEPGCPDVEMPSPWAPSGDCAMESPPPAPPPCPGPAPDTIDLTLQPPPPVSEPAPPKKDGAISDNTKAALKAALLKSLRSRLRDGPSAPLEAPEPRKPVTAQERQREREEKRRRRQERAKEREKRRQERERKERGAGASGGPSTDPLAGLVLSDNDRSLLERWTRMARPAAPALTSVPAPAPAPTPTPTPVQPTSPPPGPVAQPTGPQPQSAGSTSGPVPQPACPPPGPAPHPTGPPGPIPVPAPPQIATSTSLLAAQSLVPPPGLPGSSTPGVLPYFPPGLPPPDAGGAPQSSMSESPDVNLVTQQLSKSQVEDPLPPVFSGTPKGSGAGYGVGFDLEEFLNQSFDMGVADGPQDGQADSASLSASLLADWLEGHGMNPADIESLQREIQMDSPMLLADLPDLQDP
# [15] = biological target: NAD(+) hydrolase SARM1 (Homo sapiens) (UniProt Q6SZW1); assay: SARM1 TIR NADase inhibitors, cell lysate, NAD-Glo luminescence (AID 1508614;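 active means compound whose remaining NAD level is above about 45 nM, limit read from the data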); details: SAM-TIR HEK293T lysate NADase, at 1 µM, stronger effect = higher value
# Chain of NAD(+) hydrolase SARM1 (Homo sapiens) (Q6SZW1 whole entry, looked up): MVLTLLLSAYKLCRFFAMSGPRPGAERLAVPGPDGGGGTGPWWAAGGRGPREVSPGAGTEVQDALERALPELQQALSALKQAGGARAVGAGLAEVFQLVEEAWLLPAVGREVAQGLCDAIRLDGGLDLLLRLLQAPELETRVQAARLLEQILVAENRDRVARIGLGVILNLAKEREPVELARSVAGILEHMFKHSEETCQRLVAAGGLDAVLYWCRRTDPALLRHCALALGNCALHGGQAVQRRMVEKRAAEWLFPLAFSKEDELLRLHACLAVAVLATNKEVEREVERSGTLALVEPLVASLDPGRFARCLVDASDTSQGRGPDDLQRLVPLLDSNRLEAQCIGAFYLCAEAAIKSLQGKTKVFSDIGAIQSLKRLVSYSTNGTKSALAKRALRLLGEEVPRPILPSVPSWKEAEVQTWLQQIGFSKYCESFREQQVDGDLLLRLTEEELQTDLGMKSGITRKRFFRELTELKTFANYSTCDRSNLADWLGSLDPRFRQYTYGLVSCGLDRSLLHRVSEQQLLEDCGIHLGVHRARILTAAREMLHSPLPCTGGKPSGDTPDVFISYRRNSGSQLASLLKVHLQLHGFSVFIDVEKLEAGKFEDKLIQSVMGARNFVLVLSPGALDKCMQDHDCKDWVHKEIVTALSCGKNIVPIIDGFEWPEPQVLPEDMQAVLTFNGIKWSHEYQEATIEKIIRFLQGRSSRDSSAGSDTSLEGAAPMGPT
# [16] = measured here: epithelial PC-3E GFP cell survival
# [17] = measured here: mesenchymal TEM4-18 mCherry cell survival
# [18] = measured here: relative caspase fold change +Dox/-Dox
# [19] = measured here: total cells with miR-34 induction, stronger effect = lower value
# [20] = measured here: total cells without miR-34 induction
structure (smiles),measurement,setting,value
CC(=O)O[C@H]1C(=O)[C@@]2(C)C([C@H](OC(=O)c3ccccc3)[C@]3(O)C[C@H](O)C(C)=C1C3(C)C)[C@]1(OC(C)=O)CO[C@@H]1C[C@@H]2O (stereo not given in full),red/green cell ratio (normalised),[1],0.91 (inactive)
same,normalised cell number,[1]; [16],0.99
same,normalised cell number,[1]; [17],0.9
same,activity remaining,[2],96.8% (inactive)
CC(CO)NC(=O)C1C=C2c3cccc4[nH]cc(c34)C[C@H]2N(C)C1 (stereo not given in full),parasite load remaining,[3],81.6% (inactive) and 59.7% (inactive)
same,viability,[3],72.8% and 111%
same,red/green cell ratio (normalised),[1],1.15 (inactive)
same,normalised cell number,[1]; [16],0.77
same,normalised cell number,[1]; [17],0.88
same,activity remaining,[2],98.2% (inactive)
same,fold change,[4]; stronger effect = lower value,0.895 (inactive)
same,fold change,[4]; [18],3.49
same,cell count,[4]; [19],11100
same,cell count,[4]; [20],12400
C=C[C@H]1CN2CC[C@H]1C[C@@H]2[C@H](O)c1ccnc2ccccc12,inhibition,[5],15.4%
same,score,[6],1.55
same,rescue above control,[7],3.43
same,cytochrome c release ratio,[8],0.96
same,inhibition of aggregation,[9],-10.6%
same,normalised LDH release,[10],0.806
same,glutamate uptake change,[11],4.38%
same,inclusion score,[12],2
same,aggregation suppression score,[13],1.26
same,parasite load remaining,[3],84.2% (inactive) and 28.1% (inactive)
same,viability,[3],73.3% and 88.8%
same,red/green cell ratio (normalised),[1],1.26 (inactive)
same,normalised cell number,[1]; [16],0.87
same,normalised cell number,[1]; [17],1.1
same,activity remaining,[2],125% (inactive)
same,fold change,[4]; stronger effect = lower value,0.93 (inactive)
same,fold change,[4]; [18],2.81
same,cell count,[4]; [19],12200
same,cell count,[4]; [20],13100
C[C@@H]1CC(Cl)CC[C@H]1C(=O)OC(C)(C)C (stereo not given in full),red/green cell ratio (normalised),[1],1.02 (inactive)
same,normalised cell number,[1]; [16],1.09
same,normalised cell number,[1]; [17],1.12
same,activity remaining,[2],119% (inactive)
CC(=O)O[C@@H]1CC2C(C)(C)C(=O)C=C[C@]2(C)C2CC[C@]3(C)C(=CC(=O)O[C@H]3c3ccoc3)[C@@]21C (stereo not given in full),red/green cell ratio (normalised),[1],1.01 (inactive)
same,normalised cell number,[1]; [16],0.98
same,normalised cell number,[1]; [17],0.99
same,activity remaining,[2],123% (inactive)
Oc1ccc2c3c1OC1[C@@H](O)CC[C@@]4(O)[C@@H](C2)N(CC2CCC2)CC[C@]314 (stereo not given in full),inhibition,[5],-4.48%
same,score,[6],1.45
same,rescue above control,[7],-8.65
same,cytochrome c release ratio,[8],0.87
same,inhibition of aggregation,[9],52.2%
same,glutamate uptake change,[11],-2.6%
same,inclusion score,[12],2
same,aggregation suppression score,[13],1.67
same,parasite load remaining,[3],136% (inactive) and 45% (inactive)
same,viability,[3],75.1% and 93.8%
same,red/green cell ratio (normalised),[1],0.87 (inactive)
same,normalised cell number,[1]; [16],1.11
same,normalised cell number,[1]; [17],0.97
same,activity remaining,[2],103% (inactive)
same,fold change,[4]; stronger effect = lower value,0.892 (inactive)
same,fold change,[4]; [18],2.83
same,cell count,[4]; [19],12000
same,cell count,[4]; [20],13500
O=C(NC(=O)c1c(F)cccc1F)Nc1ccc(Cl)cc1,red/green cell ratio (normalised),[1],1 (inactive)
same,normalised cell number,[1]; [16],0.99
same,normalised cell number,[1]; [17],0.99
same,activity remaining,[2],122% (inactive)
same,luciferase signal,[14],32 AU (inactive)
O=C1C=CC(=O)c2ccccc21,red/green cell ratio (normalised),[1],0.81 (inactive)
same,normalised cell number,[1]; [16],1.25
same,normalised cell number,[1]; [17],1.02
same,activity remaining,[2],105% (inactive)
same,luciferase signal,[14],388 AU (active)
CCC(=O)O[C@H]1CCC2C3CCC4=CC(=O)CC[C@]4(C)C3CC[C@@]21C (stereo not given in full),inhibition,[5],28.2%
same,score,[6],0.18
same,rescue above control,[7],-2.54
same,cytochrome c release ratio,[8],0.85
same,inhibition of aggregation,[9],35.3%
same,glutamate uptake change,[11],14.3%
same,aggregation suppression score,[13],0.523
same,parasite load remaining,[3],54.4% (inactive)
same,viability,[3],99.7%
same,red/green cell ratio (normalised),[1],1.2 (inactive)
same,normalised cell number,[1]; [16],1.23
same,normalised cell number,[1]; [17],1.48
same,activity remaining,[2],108% (inactive)
same,fold change,[4]; stronger effect = lower value,0.927 (inactive)
same,fold change,[4]; [18],4.54
same,cell count,[4]; [19],10500
same,cell count,[4]; [20],11300
CC(C)c1cc2c(c(O)c1O)[C@@]1(C(=O)O)CCCC(C)(C)C1CC2 (stereo not given in full),red/green cell ratio (normalised),[1],1.17 (inactive)
same,normalised cell number,[1]; [16],0.87
same,normalised cell number,[1]; [17],1.02
same,activity remaining,[2],114% (inactive)
C=CCN1CC[C@]23c4c5ccc(O)c4OC2C(=O)CC[C@@]3(O)[C@H]1C5 (stereo not given in full),inhibition,[5],-6.59%
same,score,[6],1.27
same,rescue above control,[7],-8.32
same,cytochrome c release ratio,[8],1.12
same,inhibition of aggregation,[9],68.2%
same,glutamate uptake change,[11],-6.41%
same,inclusion score,[12],2
same,aggregation suppression score,[13],1.13
same,parasite load remaining,[3],96.1% (inactive) and 54.5% (inactive)
same,viability,[3],79.4% and 88.1%
same,red/green cell ratio (normalised),[1],1.09 (inactive)
same,normalised cell number,[1]; [16],1.09
same,normalised cell number,[1]; [17],1.19
same,activity remaining,[2],92.9% (inactive)
same,fold change,[4]; stronger effect = lower value,0.923 (inactive)
same,fold change,[4]; [18],2.03
same,cell count,[4]; [19],11800
same,cell count,[4]; [20],12800
CC(=O)O[C@H]1C[C@@H](OC(C)=O)C(C)(C)C2C[C@@H](OC(C)=O)[C@]3(C)C(CC[C@@]4(C)[C@H](c5ccoc5)C(=O)[C@H]5O[C@]543)[C@]21C (stereo not given in full),red/green cell ratio (normalised),[1],1.03 (inactive)
same,normalised cell number,[1]; [16],1.08
same,normalised cell number,[1]; [17],1.12
same,activity remaining,[2],109% (inactive)
same,luciferase signal,[14],132 AU (active)
C[C@]12CCC(=O)C=C1C=CC1C2CC[C@@]2(C)C1CC[C@@]2(O)CCC(=O)O (stereo not given in full),parasite load remaining,[3],99.8% (inactive) and 46.1% (inactive)
same,viability,[3],62.7% and 93.1%
same,red/green cell ratio (normalised),[1],1.24 (inactive)
same,normalised cell number,[1]; [16],0.95
same,normalised cell number,[1]; [17],1.17
same,activity remaining,[2],110% (inactive)
same,fold change,[4]; stronger effect = lower value,0.912 (inactive)
same,fold change,[4]; [18],3.05
same,cell count,[4]; [19],12000
same,cell count,[4]; [20],13100
same,remaining NAD,[15],10 nM (inactive)
same,luciferase signal,[14],60 AU (inactive)
CC1=CC(=O)c2c(O)cccc2C1=O,red/green cell ratio (normalised),[1],0.13 (inactive)
same,normalised cell number,[1]; [16],0.08
same,normalised cell number,[1]; [17],0.01
same,activity remaining,[2],112% (inactive)
same,luciferase signal,[14],276 AU (active)
